From PubChem BioAssay (Tox21)
“And” between values parts separate entries of the source, which are not always exact repeats. Identical values can stand only once. Inconclusive results are not listed. Some structures have more than one record in an assay (separate samples or runs), and their calls can disagree. The source made the active and inactive calls. Calls follow the shape of the dose curve; as a rule, active = well fitted activation curve with a large enough effect in the repeat runs; inconclusive = weak or mixed curves; inactive = no such curve, though single readings can be large or run the other way.

Molecular target: Nuclear receptor subfamily 1 group I member 2 (Rattus norvegicus) (UniProt Q9R1A7)
Sequence (Q9R1A7 whole entry, looked up): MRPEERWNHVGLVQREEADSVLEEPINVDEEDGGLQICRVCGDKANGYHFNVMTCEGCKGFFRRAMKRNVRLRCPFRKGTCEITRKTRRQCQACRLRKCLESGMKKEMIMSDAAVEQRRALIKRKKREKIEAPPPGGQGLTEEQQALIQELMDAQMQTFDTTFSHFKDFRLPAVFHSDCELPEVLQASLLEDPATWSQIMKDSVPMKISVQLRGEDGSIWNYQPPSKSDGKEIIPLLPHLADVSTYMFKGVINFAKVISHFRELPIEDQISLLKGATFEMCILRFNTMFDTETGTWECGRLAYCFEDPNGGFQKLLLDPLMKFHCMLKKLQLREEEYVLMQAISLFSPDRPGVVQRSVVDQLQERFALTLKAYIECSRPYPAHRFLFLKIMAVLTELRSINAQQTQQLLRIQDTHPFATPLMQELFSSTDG
Test: Rat pregnane X receptor (rPXR) activation by small molecules, qHTS assay (AID 1346983); also: nearly all actives have a fitted effect of over 20% in size
Conditions: rPXR luciferase reporter cells, One-Glo luminescence, 24 h; max activation: stronger effect = higher value
In short: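 Cell-based rPXR activation assay: rPXR cells, 2,000 per well, rested 5hr at 37 C, then exposed to compounds in DMSO for 24 hr at 37 C. Luciferase activity read by One-Glo luminescence after 30 min at room temperature.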
% is scaled to controls: 0 for no effect and ±100 for the full control effect.

Compound | max activation
CCc1ccc2c(c1)N(CC(C)CN(C)C)c1ccccc1S2 (configuration not stated) | 1.61% (inactive)
CN1CCC(CN2c3ccccc3Sc3ccccc32)C1 (configuration not stated) | -2.87% (inactive)
O=C(O)c1c(Cl)c(Cl)c(Cl)c(Cl)c1-c1c2cc(I)c(=O)c(I)c-2oc2c(I)c(O)c(I)cc12 | -7.42% (inactive)
C=C1C(=C/C=C2\CCC[C@]3(C)[C@@H]([C@H](C)CCCC(C)(C)O)CC[C@@H]23)C[C@@H](O)C[C@@H]1O | 0.618% (inactive)
C=CCNC1=C2C[C@@H](C)C[C@H](OC)[C@H](O)[C@@H](C)/C=C(\C)[C@H](OC(N)=O)[C@@H](OC)/C=C\C=C(/C)C(=O)NC(=CC1=O)C2=O | -14.2% (inactive)
CC(C)(C)NC[C@H](O)COc1ccccc1C1CCCC1 | -2.28% (inactive)
Nc1ncnc2c1ncn2[C@@H]1O[C@H](COP(=O)(O)OP(=O)(O)OP(=O)(O)O)[C@@H](O)[C@H]1O | 2.22% (inactive)
O=C1C(=O)c2ncccc2-c2cccnc21 | -3.81% (inactive)
CNC(C)CCC=C(C)C (configuration not stated) | 2.06% (inactive)
OCCN1CCN(CC/C=C2/c3ccccc3Sc3ccc(Cl)cc32)CC1 | -1.76% (inactive)
O=c1oc2cc(O)ccc2s1 | -17.1% (inactive)
NCc1ccccc1CC(=O)N[C@@H]1C(=O)N2C(C(=O)O)=C(CSc3nnnn3CC(=O)O)CS[C@H]12 | -0.103% (inactive)
Nc1ccc(S(=O)(=O)Nc2ncccn2)cc1 | -1.29% (inactive)

Molecular target: Nuclear receptor subfamily 1 group I member 2 (Homo sapiens) (UniProt O75469)
Test: CYP3A4 induction through human pregnane X receptor (PXR) by small molecules, qHTS assay (AID 1346984); also: nearly all actives have a fitted effect of over 40% in size; also: potency is read from the fitted curve at half-maximal effect
Conditions: DPX-2 HepG2 PXR, CYP3A4-luciferin luminescence, 24 h; series mostly up to 46.1 µM; activation: at the top concentration
In short: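 Induction measured in HepG2-based DPX-2 cells co-expressing human PXR and a CYP3A4 promoter-driven luciferase. After a 24-hour compound exposure, cells received CYP3A4 luciferin substrate at 3uM final for 3 hours, and light output was then recorded.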

Compound | activation | Potency
C[Se]CCC(N)C(=O)O (configuration not stated) | 37.5% (inactive) | 
CNC(=O)c1c(I)c(C(=O)NCC(=O)Nc2c(I)c(C(=O)O)c(I)c(C(=O)NCCO)c2I)c(I)c(N(C)C(C)=O)c1I | 0.737% (inactive) | 
CN1CCCC(CN2c3ccccc3Sc3ccccc32)C1 (configuration not stated) |  | 25.1 µM (active)
CC(=O)Nc1ccc(NC(=S)NC(=O)c2ccc(C(C)(C)C)cc2)cc1 | 23.1% (inactive) | 
C[C@]12CC[C@@H]3c4ccc(O)cc4CC[C@H]3[C@@H]1CC[C@@H]2OP(=O)(O)O | -3.4% (inactive) | 
CC1(C)[C@@H]2CC[C@@]1(C)[C@H](OC(=O)CSC#N)C2 | 2.44% (inactive) | 
C=C[C@]1(C)C[C@@H](OC(=O)CSC(C)(C)CNC(=O)[C@H](N)C(C)C)[C@]2(C)[C@H](C)CC[C@]3(CCC(=O)[C@H]32)[C@@H](C)[C@@H]1O | -6.51% (inactive) | 
CN(C)CC/C=C1/c2ccccc2CSc2ccccc21 | 8.14% [at 20.6 µM] (inactive) | 
CN1[C@@H]2CC[C@H]1CC(OC(c1ccccc1)c1ccccc1)C2 (some centres not stated) |  | inactive and 14.1 µM (active)
CCN(CC)Cc1cc(Nc2ccnc3cc(Cl)ccc23)ccc1O | 5.7% [at 20.6 µM] (inactive) | 
O=C1CSC2(CCN(CCCN3c4ccccc4Sc4ccc(Cl)cc43)CC2)N1 | -4.27% (inactive) | 
Cc1nc(NS(=O)(=O)c2ccc(N)cc2)nc(C)c1Br | -1.33% (inactive) | 
CC(/C=C/C=C(\C)C(=O)O[C@@H]1O[C@H](CO[C@@H]2O[C@H](CO)[C@@H](O)[C@H](O)[C@H]2O)[C@@H](O)[C@H](O)[C@H]1O)=C\C=C\C=C(C)\C=C\C=C(/C)C(=O)O[C@@H]1O[C@H](CO[C@@H]2O[C@H](CO)[C@@H](O)[C@H](O)[C@H]2O)[C@@H](O)[C@H](O)[C@H]1O | 11% (inactive) | 
CCN(CC)CCOc1ccc(-c2nc3cc(Cl)ccc3s2)cc1 |  | 12.6 µM (active)
CN(C)CCCN1c2ccccc2C(C)(C)c2ccccc21 |  | 31.6 µM (active)
C[C@]12CCC(=O)C[C@@H]1CC[C@@H]1[C@@H]2CC[C@]2(C)C=CC[C@@H]12 | -9.22% (inactive) | 
CC(C)N1CCN(c2ccc(OC[C@H]3CO[C@](Cn4cncn4)(c4ccc(Cl)cc4Cl)O3)cc2)CC1 | 7.58% [at 20.6 µM] (inactive) | 
CCc1ccc2c(c1)N(CC(C)CN(C)C)c1ccccc1S2 (configuration not stated) |  | 12.6 µM (active)
CN1CCC(CN2c3ccccc3Sc3ccccc32)C1 (configuration not stated) |  | 0.891 µM (active)
C=C1C(=C/C=C2\CCC[C@]3(C)[C@@H]([C@H](C)CCCC(C)(C)O)CC[C@@H]23)C[C@@H](O)C[C@@H]1O | -11.7% (inactive) | 
C=CCNC1=C2C[C@@H](C)C[C@H](OC)[C@H](O)[C@@H](C)/C=C(\C)[C@H](OC(N)=O)[C@@H](OC)/C=C\C=C(/C)C(=O)NC(=CC1=O)C2=O | -31.7% (inactive) | 
CC(C)(C)NC[C@H](O)COc1ccccc1C1CCCC1 | 0% [at 20.6 µM] (inactive) | 
Nc1ncnc2c1ncn2[C@@H]1O[C@H](COP(=O)(O)OP(=O)(O)OP(=O)(O)O)[C@@H](O)[C@H]1O | -17.4% (inactive) | 
O=C1C(=O)c2ncccc2-c2cccnc21 | -16.1% (inactive) | 
